# WRN inhibitor = qHTS for Inhibitors of WRN Helicase. Bifunctional 3'-5' exonuclease/ATP-dependent helicase WRN (Homo sapiens), Q14191. WRN helicase unwinding, fluorescent forked duplex, kinetic. Potency, µM (top dose mostly 114 µM), without a hit: at the top dose activity change, negative = inhibition, usual class: inhibitors. 360,000 compounds, 0.46% hits; further: on the % scale 0 is the no-effect control and ±100 the full control effect; nearly all actives have a fitted effect of over 55% in size
#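 Enzyme (20 nM final) and test compound sit together 15 min at room temperature before substrate addition. Substrate is a single-forked duplex oligonucleotide (100 nM) labelled with fluorophore and quencher, with 2 mM ATP; helicase unwinding raises red fluorescence, read kinetically.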
# FEN1 inhibitor = qHTS Assay for the Inhibitors of Human Flap endonuclease 1 (FEN1); P39748; Recombinant FEN1 flap cleavage, fluorescence, 15 min; Potency, µM (series often up to 114 µM), for the others: top-dose activity change, negative = inhibition, most hits filed as inhibitors; 390,000 compounds, 0.35% hits; AID 588795, 2011; further: on the % scale 0 is the no-effect control and ±100 the full control effect; nearly all actives have a fitted effect of over 65% in size
#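 Nuclease activity of 10 nM FEN1 was measured after 15 min of room-temperature exposure to titrated compounds, by adding 50 nM flap substrate and reading plates at 0 and 15 min.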
# POLB inh = qHTS Assay for Inhibitors of DNA Polymerase Beta; P06746; 340,000 compounds, 1.3% hits; AID 485314, 2010; Pol beta primer extension/strand displacement, fluorescence kinetic; Potency, µM (series often up to 114 µM), for inactives: top-dose activity change, negative = inhibition, most hits filed as inhibitors; further: on the % scale 0 is the no-effect control and ±100 the full control effect
#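 Human Pol beta at 10 nM; strand-displacement substrate 50 nM final. Compound exposure 15 min at room temperature before start, reaction 10 min at room temperature.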
# POLK inh = qHTS for Inhibitors of Polymerase Kappa. DNA polymerase kappa (Homo sapiens), Q9UBT6. purified Pol kappa, fluorescent DNA synthesis assay, 10 min. Potency, µM (doses to about 107 µM), inactives show top-dose activity, negative = inhibition, actives largely listed as inhibitors. 400,000 compounds, 0.53% hits. AID 588579, 2011; further: on the % scale 0 is the no-effect control and ±100 the full control effect
#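 Enzyme at 10 nM met test compounds for 15 min at room temperature. Substrate addition (50 nM final) began the reaction, which was monitored by fluorescence at 0 and 10 min.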
# POLI inh = qHTS for Inhibitors of Polymerase Iota; Pol iota fluorescent replication assay, 10 min; Potency, µM (doses to about 115 µM), without a hit: top-dose activity, negative = inhibition, hits mostly inhibitors; 390,000 compounds, 1% hits
#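 Fluorescent replication assay read twice, at 0 min and 10 min after adding 50 nM (final) substrate. Enzyme (10 nM) and compounds were first incubated 15 min at room temperature; enzyme-free buffer wells were negative controls.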
# Pol eta inh = qHTS for Inhibitors of Polymerase Eta. Potency, µM (titrated, usually from 114 µM), inactives show top-dose activity change, negative = inhibition, actives largely listed as inhibitors. 390,000 compounds, 1.2% hits. DNA polymerase eta (Homo sapiens), Q9Y253. recombinant Pol eta, fluorescent DNA replication assay. AID 588591, 2011; further: on the % scale 0 is the no-effect control and ±100 the full control effect
#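 Pol eta at 10 nM preincubated with compounds 15 min at room temperature; reaction started with fluorescent substrate (50 nM final) and read kinetically at 0 and 10 min.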
# Starred values were filed as active, the others as inactive; ? = inconclusive; . = no result given; [ ] = remark or other dose. Shown are actives, neighbours in structure and some others; about 2.4% of the full set was active somewhere. The call rests on the fitted dose curve; in most records, active means well fitted curve in the direction sought with a large enough effect; inconclusive means small, poorly fitted or top-dose-only effect, or another doubt; inactive means no such curve, though single readings can be large; an effect the other way counts as inactive or inconclusive. Potency means the concentration at half of the fitted maximal effect.
SMILES,WRN inhibitor,FEN1 inhibitor,POLB inh,POLK inh,POLI inh,Pol eta inh
COC(C)C(O)(C(=O)OC1=CCN2CC[C@H](O)[C@H]12)C(C)C (stereo not given in full),.,.,.,-8%[19.4 µM],.,.
CN(C)c1ccc(/C=C/C=C2/C(=O)NC(=O)N(c3ccccc3)C2=O)cc1,18µM*,?,1%,-24%,?,?
CC1O[C@@H](O[C@@H]2C(O)C[C@H](O[C@@H]3C(O)C[C@@H](OC4CC[C@@]5(C)C6CC[C@]7(C)C(C8=CC(=O)OC8)CC[C@@]7(O)C6CC[C@@H]5C4)OC3C)OC2C)CC(O)[C@H]1O (stereo not given in full),.,.,.,-7%[60.1 µM],.,.
CCCNC1=C(C)C(=O)C2=C(C1=O)C(COC(N)=O)[C@]1(OC)C3NC3CN21 (stereo not given in full),?,-7%,18%,45µM*,7.9µM*,?
CC(C)=CCCC1(C)C=Cc2c(O)c3c(c(CC=C(C)C)c2O1)OC12C(=CC4CC1C(C)(C)OC2(C/C=C(/C)C(=O)O)C4O)C3=O (stereo not given),.,.,.,25µM*,.,.
Cc1ccc2c(c1)N(N=O)CCC2,-31%[57.1 µM],-1%,3%,-2%,27%,89µM*
CN(C)C1C(=O)C(C(N)=O)=C(O)[C@@]2(O)C(=O)C3=C(O)c4c(O)cccc4[C@](C)(O)C3C(O)C12 (stereo not given in full),.,.,.,2.8µM*,.,.
c1nc[n]([Sn]([CH]2CCCCC2)([CH]2CCCCC2)[CH]2CCCCC2)n1,.,.,.,13%[60.1 µM],.,.
CC(C)C[C@H](NC(=O)[C@H](CC(C)C)NC(=O)[C@H](Cc1ccccc1)NC(=O)[C@@H](N)Cc1ccc(O)cc1)C(=O)N[C@@H](CCCN=C(N)N)C(=O)N[C@@H](CC(N)=O)C(=O)N1CCC[C@H]1C(=O)O,.,.,.,12%[60.1 µM],.,.
CNc1ccc(C(=O)CC(O)CCC(C)C2OC(=O)CC(O)CC(=O)CC(O)CC(O)CC(O)CC(O)CC3(O)CC(O)C(C(=O)OC)C(CC(O[C@@H]4OC(C)C(O)C(N)C4O)/C=C/C=C/C=C/C=C/C=C/C=C/C=C/C2C)O3)cc1 (stereo not given in full),.,.,.,-17%[60.1 µM],.,.
Cc1[nH]n(-c2ccccc2)c(=O)c1C(c1cccc([N+](=O)[O-])c1O)c1c(C)[nH]n(-c2ccccc2)c1=O,?,-13%,0%,-12%,0.28µM*,-21%
CCC1(CC)CCNC1=O,.,.,.,10%[60.1 µM],.,.
O=C1NC(=O)[C@]2(Cc3ccccc3N3CCN(c4ccccc4)CC32)C(=O)N1c1ccccc1 (stereo not given in full),-35%[57.1 µM],-4%,-5%,?,?,45µM*
O=C(c1ccc(CS(=O)(=O)c2ccc(Br)cc2)o1)N1CCC2(CC1)OCCO2,-5%,-12%,18%,-17%,3%,-5%
CC(=O)C1=C(O)[C@@H]2[C@@H]3c4c[nH]c5cccc(c45)C[C@@H]3C(C)(C)N2C1=O,.,.,.,-9%[19.4 µM],.,.
O=C1C=CC(=O)c2c(O)cccc21,.,.,.,2.7µM*,.,.
COc1ccc2c(c1O)-c1cc(O)cc3c1[C@@H](C2)N(C)CC3,.,.,.,-3%[19.4 µM],.,.
COc1ccc(C=C2C(=O)NC(=S)NC2=O)cc1OC,45µM*,16%,.,-5%,?,-7%
Cc1cccn2c(=O)cc(COc3cccc(NC(=O)COc4ccc(F)cc4)c3)nc12,.,-10%,-27%,-13%[60.1 µM],-4%,?
CC1(C)C(=O)CC[C@]2(C)C3C(=O)C=C4[C@H]5C[C@@](C)(C(=O)O)CC[C@]5(C)CC[C@]4(C)[C@]3(C)CC[C@@H]12 (stereo not given in full),18%,1%,45µM*,5%,19%,-15%
O=C(O)c1ccc(-n2c(O)c(/C=C3\C=Nc4ccccc43)c(=O)[nH]c2=O)cc1,-11%[11.6 µM],?,-13%,-5%,?,50µM*
CN(C(=O)Cc1ccc(Cl)c(Cl)c1)C(CN1CCCC1)c1cccc(N=C=S)c1 (stereo not given),.,.,.,5%[19.4 µM],.,.
CCC1OC(=O)CC(O)C(C)[C@@H](O[C@@H]2OC(C)[C@H](O[C@@H]3C[C@@](C)(O)C(O)C(C)O3)C(N(C)C)C2O)[C@H](CC=O)CC(C)C(=O)/C=C/C(C)=C/[C@@H]1COC1OC(C)C(O)C(OC)[C@@H]1OC (stereo not given in full),.,.,.,-4%[60.1 µM],.,.
O=c1[nH]c(=O)n(-c2cccc(F)c2)c(O)c1/C=C1\C=Nc2ccccc21,-18%,11%,2%,-10%,14µM*,-25%

# Compound activity as filed in PubChem BioAssay.
